Out of some 5,500 compounds screened, about 2,000 (36%) were called active. Another 18% or so got no clear call; they are omitted. Cut-off read from the data, not from the text of the source: active = normalized growth mostly below about 0.91 (no sharp cut-off); inconclusive = no clear call, values can overlap the other calls; inactive = mostly above about 0.92. The list shows a part of the results.
Test: chemical genetic growth profiling, strain panel (AID 1159580);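 note: tested at 20 µM; growth read once vehicle control cultures reached saturation at 30 °C; 1 = growth at the plate median or of vehicle wells; lower values mean less growth of the strain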
Details: growth OD

Measured: normalized growth

Cc1onc(-c2c(Cl)cccc2Cl)c1C(=O)N[C@@H]1C(=O)N2[C@@H]1SC(C)(C)[C@@H]2C(=O)O
active: S. cerevisiae deletion strains, locus YKR026C, strain gcn3, hits give low values 1.47 [resistant]
inactive: S. cerevisiae deletion strains, locus YJR066W, strain TOR1, hits give low values 0.946 | S. cerevisiae deletion strains, locus YJR075W, strain HOC1, hits give low values 1.02 | S. cerevisiae deletion strains, locus YKL009W, strain mrt4, hits give low values 0.986 | S. cerevisiae deletion strains, locus YKL068W, hits give low values 1.01 | S. cerevisiae deletion strains, locus YKL085W, strain MDH1 (second series), hits give low values 0.999 | S. cerevisiae deletion strains, locus YKL085W, strain MDH1, hits give low values 0.999 | S. cerevisiae deletion strains, locus YKL160W, strain elf1, hits give low values 0.982 | S. cerevisiae deletion strains, locus YKL190W, strain CNB1, hits give low values 1.01 | S. cerevisiae deletion strains, locus YKR001C, strain vps1, hits give low values 1 | S. cerevisiae deletion strains, locus YKR091W, strain srl3, hits give low values 1 | S. cerevisiae deletion strains, locus YLL001W, strain dnm1, hits give low values 0.962 | S. cerevisiae deletion strains, locus YLL026W, hits give low values 1 | S. cerevisiae deletion strains, locus YLL041C, strain sdh2, hits give low values 0.987 | S. cerevisiae deletion strains, locus YLR027C, strain aat2, hits give low values 0.991 | S. cerevisiae deletion strains, locus YLR039C, strain RIC1, hits give low values 1.03 | S. cerevisiae deletion strains, locus YLR058C, strain SHM2, hits give low values 1.02 | S. cerevisiae deletion strains, locus YLR102C, strain apc9, hits give low values 0.994 | S. cerevisiae deletion strains, locus YLR113W, strain HOG1, hits give low values 1.06 | S. cerevisiae deletion strains, locus YLR221C, strain rsa3, hits give low values 1.05 | S. cerevisiae deletion strains, locus YLR258W, strain gsy2, hits give low values 1.02 | S. cerevisiae deletion strains, locus YLR262C, strain YPT6 (second series), hits give low values 0.961 | S. cerevisiae deletion strains, locus YLR262C, strain YPT6, hits give low values 1.02 | S. cerevisiae deletion strains, locus YLR268W, strain sec22, hits give low values 0.987 | S. cerevisiae deletion strains, locus YLR320W, strain mms22, hits give low values 1.06 | S. cerevisiae deletion strains, locus YLR330W, strain CHS5, hits give low values 1.02 | S. cerevisiae deletion strains, locus YLR342W, strain FKS1 (second series), hits give low values 1.04 | S. cerevisiae deletion strains, locus YLR342W, strain FKS1, hits give low values 0.979 | S. cerevisiae deletion strains, locus YLR357W, strain rsc2, hits give low values 0.98 | S. cerevisiae deletion strains, locus YLR370C, strain arc18, hits give low values 1.01 | S. cerevisiae deletion strains, locus YLR371W, strain rom2, hits give low values 0.985 | S. cerevisiae deletion strains, locus YLR384C, strain iki3, hits give low values 0.977 | S. cerevisiae deletion strains, locus YLR418C, strain cdc73, hits give low values 0.946 | S. cerevisiae deletion strains, locus YML016C, strain PPZ1, hits give low values 1.02 | S. cerevisiae deletion strains, locus YML032C, strain rad52, hits give low values 0.987 | S. cerevisiae deletion strains, locus YML120C, strain ndi1, hits give low values 0.99 | S. cerevisiae deletion strains, locus YML124C, strain tub3, hits give low values 0.985 | S. cerevisiae deletion strains, locus YMR058W, strain fet3, hits give low values 1.01 | S. cerevisiae deletion strains, locus YMR078C, strain ctf18, hits give low values 0.991 | S. cerevisiae deletion strains, locus YMR125W, strain sto1, hits give low values 0.951 | S. cerevisiae deletion strains, locus YMR129W, hits give low values 0.997 | S. cerevisiae deletion strains, locus YMR205C, strain PFK2, hits give low values 0.984 | S. cerevisiae deletion strains, locus YMR223W, strain ubp8, hits give low values 0.973 | S. cerevisiae deletion strains, locus YMR231W, strain pep5, hits give low values 0.985 | S. cerevisiae deletion strains, locus YMR307W, strain GAS1, hits give low values 1.02 | S. cerevisiae deletion strains, locus YNL067W, strain RPL9B, hits give low values 1 | S. cerevisiae deletion strains, locus YNL071W, strain lat1, hits give low values 0.998 | S. cerevisiae deletion strains, locus YNL128W, strain TEP1, hits give low values 1.01 | S. cerevisiae deletion strains, locus YNL183C, strain NPR1, hits give low values 1 | S. cerevisiae deletion strains, locus YNL209W, strain ssb2, hits give low values 1.02 | S. cerevisiae deletion strains, locus YNL233W, strain BNI4, hits give low values 0.997 | S. cerevisiae deletion strains, locus YNL248C, strain rpa49, hits give low values 1.03 | S. cerevisiae deletion strains, locus YNL250W, strain rad50, hits give low values 0.989 | S. cerevisiae deletion strains, locus YNL271C, strain bni1, hits give low values 0.98 | S. cerevisiae deletion strains, locus YNL298W, strain CLA4, hits give low values 0.999 | S. cerevisiae deletion strains, locus YNL307C, strain MCK1, hits give low values 0.987 | S. cerevisiae deletion strains, locus YNL322C, strain KRE1 (second series), hits give low values 0.965 | S. cerevisiae deletion strains, locus YNL322C, strain KRE1, hits give low values 1.01 | S. cerevisiae deletion strains, locus YNR049C, strain mso1, hits give low values 0.991 | S. cerevisiae deletion strains, locus YNR052C, strain pop2, hits give low values 0.997 | S. cerevisiae deletion strains, locus YOL006C, strain TOP1, hits give low values 1.03 | S. cerevisiae deletion strains, locus YOL012C, strain htz1 1.88 | S. cerevisiae deletion strains, locus YOL147C, strain pex11, hits give low values 0.987 | S. cerevisiae deletion strains, locus YOR001W, strain rrp6, hits give low values 0.972 | S. cerevisiae deletion strains, locus YOR061W, strain CKA2, hits give low values 1.03 | S. cerevisiae deletion strains, locus YOR069W, strain VPS5, hits give low values 1.02 | S. cerevisiae deletion strains, locus YOR070C, strain gyp1, hits give low values 1.01 | S. cerevisiae deletion strains, locus YOR080W, strain dia2, hits give low values 0.967 | S. cerevisiae deletion strains, locus YOR083W, strain WHI5, hits give low values 0.964 | S. cerevisiae deletion strains, locus YOR106W, strain vam3, hits give low values 0.957 | S. cerevisiae deletion strains, locus YOR136W, strain idh2, hits give low values 0.988 | S. cerevisiae deletion strains, locus YOR144C, strain elg1, hits give low values 0.989 | S. cerevisiae deletion strains, locus YOR184W, strain ser1, hits give low values 0.978 | S. cerevisiae deletion strains, locus YOR231W, strain MKK1, hits give low values 1.06 | S. cerevisiae deletion strains, locus YOR265W, strain rbl2, hits give low values 0.985 | S. cerevisiae deletion strains, locus YOR270C, strain vph1, hits give low values 0.995 | S. cerevisiae deletion strains, locus YOR290C, strain snf2, hits give low values 1.03 | S. cerevisiae deletion strains, locus YOR316C, strain cot1, hits give low values 0.998 | S. cerevisiae deletion strains, locus YPL051W, strain arl3, hits give low values 1.01 | S. cerevisiae deletion strains, locus YPL078C, strain atp4, hits give low values 0.951 | S. cerevisiae deletion strains, locus YPL106C, strain sse1, hits give low values 0.964 | S. cerevisiae deletion strains, locus YPL240C, strain hsp82, hits give low values 0.998 | S. cerevisiae deletion strains, locus YPL241C, strain CIN2, hits give low values 1.02 | S. cerevisiae deletion strains, locus YPL256C, strain CLN2, hits give low values 1.04 | S. cerevisiae deletion strains, locus YPR119W, strain clb2, hits give low values 0.99 | S. cerevisiae deletion strains, locus YPR141C, strain kar3, hits give low values 1 | S. cerevisiae deletion strains, locus YPR163C, strain tif3, hits give low values 0.998 | S. cerevisiae deletion strains, locus YPR167C, strain met16, hits give low values 0.985 | S. cerevisiae deletion strains, strain wtn01, hits give low values 0.97 | S. cerevisiae strains, strain wild type, hits give low values 1.02

Source: PubChem BioAssay AID1159580 (chemical genetic matrix, 2015)
